PNC assembly inh = perinucleolar compartment assembly inhibition. PC3M PTB-GFP, PNC prevalence imaging, 16 h; stronger effect = lower value. activity change (PNC), negative = inhibition, % at 10 µM. 3.1% of 140,000 active;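 active means readout at or below -70, meaning at least 70% loss of cells showing the perinucleolar compartment, a nuclear body marking cancer cells; inconclusive means readout between -30 and a set limit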
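PC3M cells stably expressing PTB-GFP, 750–1000 cells/well, treated 16 h at 37 °C with compound (23 nl of library stock), in duplicate. After paraformaldehyde fixation and Hoechst stain, imaged at 20x; PNC prevalence scored by image analysis.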
12-hLO inh = 12-hLO (ALOX12) enzyme inhibition; P18054; purified 12-hLO, xylenol orange hydroperoxide absorbance; Potency, µM (series often up to 57.1 µM), most hits filed as inhibitors; 0.12% of 150,000 active; AID 1452; further: nearly all actives have a fitted effect of over 55% in size
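Hydroperoxide output read as Fe(III)-xylenol orange absorbance, 573-to-405 nm ratio, after 30 min reaction with 40 uM arachidonic acid. Enzyme: 150 nM purified human 12hLO, 15 min compound preincubation; 25 mM Hepes pH 7.0, room temperature.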
IMPase Li cell = IMPase inhibition in cells with lithium potentiation; CHO-M1 cells, IP1 TR-FRET (IP-One), carbachol + lithium; Potency, µM (series often up to 59.4 µM), hits mostly inhibitors; 0.35% of 210,000 active; AID 1457;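 further: IP1 builds up when IMPase is blocked and the TR-FRET signal falls; nearly all actives have a fitted effect of over 50% in size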
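Concentration–response in CHO-M1 cells, lithium-potentiated; 30 min at 37C. IP1 detected by competitive TR-FRET after 10 min lysis at RT. Hill-fitted AC50.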
HPGD block = HPGD (human) dehydrogenase inhibition | P15428 | purified HPGD, NADH fluorescence kinetic, PGE2 substrate | Potency, µM, actives largely listed as inhibitors | 4.3% of 150,000 active | AID 894; active means well fitted inhibition curve with a large enough effect, not every such curve was filed as active; inconclusive means small, poorly fitted or top-dose-only effect, or another doubt; inactive means no such curve, though single readings can be large or run the other way
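NADH formation kinetics: reaction with 30 uM PGE2 and 1 mM NAD+ (final), 20 nM enzyme, Tris-HCl pH 8 with Tween 20, after 15 min compound preincubation at room temperature. Fluorescence change, last versus first of five reads.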
ALOX15B inhib = inhibitors of human 15-lipoxygenase 2 (ALOX15B); O15296; purified 15hLO-2, xylenol orange hydroperoxide absorbance; Potency, µM (titrated, usually from 57.1 µM), actives largely listed as inhibitors; 0.56% of 110,000 active; AID 881; further: nearly all actives have a fitted effect of over 60% in size
Target sequence (O15296 whole entry, looked up): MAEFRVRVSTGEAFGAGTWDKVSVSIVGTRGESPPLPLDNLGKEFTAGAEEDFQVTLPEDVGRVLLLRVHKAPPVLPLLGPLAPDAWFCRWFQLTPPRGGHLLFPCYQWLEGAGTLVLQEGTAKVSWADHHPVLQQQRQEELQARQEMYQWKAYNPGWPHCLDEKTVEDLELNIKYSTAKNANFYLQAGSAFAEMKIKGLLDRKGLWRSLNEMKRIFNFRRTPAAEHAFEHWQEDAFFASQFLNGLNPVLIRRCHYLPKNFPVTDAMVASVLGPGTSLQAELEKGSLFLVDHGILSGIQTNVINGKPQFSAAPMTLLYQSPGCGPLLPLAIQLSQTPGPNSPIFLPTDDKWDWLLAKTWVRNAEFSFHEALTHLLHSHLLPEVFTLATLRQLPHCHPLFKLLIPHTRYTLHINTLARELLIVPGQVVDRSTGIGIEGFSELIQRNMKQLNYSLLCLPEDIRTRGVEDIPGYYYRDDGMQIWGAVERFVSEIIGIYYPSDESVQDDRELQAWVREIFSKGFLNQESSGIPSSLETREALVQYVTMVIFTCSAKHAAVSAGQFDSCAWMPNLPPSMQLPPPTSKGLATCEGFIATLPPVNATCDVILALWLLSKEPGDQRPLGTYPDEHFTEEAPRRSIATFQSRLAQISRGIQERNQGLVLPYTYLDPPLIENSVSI
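Screening format was qHTS against 50 nM purified 15hLO-2 in Hepes pH 7.5 with detergent. Activity follows hydroperoxide formation from 45 uM arachidonic acid, measured as 573:405 nm absorbance ratio of the ferric-xylenol orange complex.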
IMPase cell inh = membrane-permeable compound that blocks inositol monophosphatase | CHO-M1 cells, IP1 accumulation, HTRF TR-FRET ratio | inhibition (IP1 accumulation), % at 46.1 µM | 120,000 tested, under 10 active; active means well fitted curve in the direction sought with a large enough effect in the signal ratio, not every such curve was filed as active; inconclusive means small, poorly fitted or top-dose-only effect, or a change in a side signal; inactive means no such curve, though single readings can be large or run the other way; the % refers to the signal ratio;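 further: cells stimulated with carbachol in lithium chloride buffer; higher means more IMPase inhibition seen as more IP1 and lower FRET ratio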
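Cellular IMPase inhibition is scored as a rise in cytosolic IP1, detected by competitive TR-FRET between d2-labelled IP1 and a europium anti-IP1 antibody. M1-expressing CHO cells were stimulated with carbachol for 30 min at 37C, with lithium (50 mM LiCl) present in the buffer.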
Numbers stand for hits; – = inactive; ? = inconclusive; · = no result given; [ ] = another dose, or the depositor's remark. This is a sample that favours compounds with a hit; in the whole collection about 5.4% have one here. Unless noted, the call rests on the fitted dose curve; in most records, active means well fitted curve in the direction sought with a large enough effect; inconclusive means small, poorly fitted or top-dose-only effect, or another doubt; inactive means no such curve, though single readings can be large; an effect the other way counts as inactive or inconclusive.

SMILES	PNC assembly inh	12-hLO inh	IMPase Li cell	HPGD block	ALOX15B inhib	IMPase cell inh
COC(=O)c1ccc(/C=C2\N=C(SC)SC2=O)cc1	–	–	·	·	·	–
c1ccc(CSc2ncn(-c3ccccc3)n2)cc1	–	–	–	18µM	–	–
O=C(NCCc1ccccc1)c1ccncc1	–	–	–	–	–	–
Cc1cc2c3c(cccc3n1)C(=O)c1ccccc1-2	·	·	–	–	·	·
O=C(c1cc2cc(Br)cc(Br)c2oc1=O)N1CCCC1	–	–	–	28µM	·	–[0.369 µM]
Cc1sc2nc(SC3CCOC3=O)n(Cc3ccccc3)c(=O)c2c1C (centres undefined)	·	·	–	·	·	·
Cc1cccc(CNc2ccnc(-c3ccc(C(=O)N(C)C)cc3)n2)c1	·	–	–	8.9µM	–	·
CCC1=C2CC[C@H]3C(=O)N(CC(=O)OC)C(=O)[C@H]3[C@H]2[C@@]2(Cc3ccccc3)C(=NCCc3c[nH]c4ccccc34)OC(=O)N2C1=O	·	–	–	–	–	·
O=c1cnc2cnc(N3CCNCC3)nc2n1C1CC1	·	·	–	·	–	·
O=C(NCC1CCCO1)c1onc(CSc2ccccc2)c1C(=O)O (centres undefined)	–	–	–	–	–	–
CCCCN(C(=O)Cc1cccs1)c1nnc(-c2cccnc2)s1	–	–	–	–	·	–
Cc1ccc(C)c(NC(=S)c2ccccn2)c1	–	–	–	28µM	–	–
O=C(c1ccncc1)N1CCC2(CCCN(c3ccncc3)C2)CC1	·	–	–	–	–	·
COc1ccc2nc(NCN3C(=O)c4ccccc4C3=O)sc2c1	·	–[11.4 µM]	–	–	–[11.4 µM]	·
Cc1sc2ncnc(NCC3CCCO3)c2c1C (centres undefined)	–	–	–	–	–	–
CCCCNC(=S)NNC(=O)c1cccnc1	-87	–	–	–	·	·
CSc1nc(N(C)NC(=O)c2ccc(Cl)cc2)c2ccccc2n1	-97	–	–	–	–	–
CC(=O)Oc1ccc(N(C(C)=O)S(=O)(=O)c2cccs2)c2ccccc12	-82	–	–	–	–	–
CN(C)CCNCCN	·	–[11.4 µM]	–	–	–[11.4 µM]	·
O=C(NCC1COc2ccccc2O1)C1CCCN(S(=O)(=O)c2cnc[nH]2)C1 (centres undefined)	-93	–	–	–	–	–
CC1(C)CC(=O)C(=Cc2cn(CCC#N)nc2-c2ccc(Cl)cc2)C(=O)C1	–	–	–	16µM	·	·
CCn1c(CNC(=O)c2cccs2)n[nH]c1=S	-109	–	–	–	·	·
COC(=O)[C@H](N)Cc1ccc(Cl)cc1	·	–	·	·	–	–
COc1cc(OC)c(C2Nc3ccccc3-c3nnc(SCc4ccccc4)nc3O2)cc1OC (centres undefined)	·	·	·	·	·	–
CSc1nc2ccc(NS(=O)(=O)c3ccc(Cl)s3)cc2s1	–	–	–	25µM	–	–
SMILES	PNC assembly inh	12-hLO inh	IMPase Li cell	HPGD block	ALOX15B inhib	IMPase cell inh
CC(C)c1ccc(SCc2noc(C(=O)NCC3CCCO3)c2C(=O)O)cc1 (centres undefined)	–	–	–	7.9µM	–	–
O=C(Cn1nnc(-c2ccc(OCc3ccccc3F)cc2)n1)N1CCOCC1	-102	–	–	–	·	–
O=C1NC(=O)c2cc(NC(=O)C3COc4ccccc4O3)ccc21 (centres undefined)	·	·	–	·	·	·
C[C@@](N)(C(=O)O)[C@@H]1C[C@@H]1C(=O)O	·	·	–	·	·	·
COc1cc(-c2cc(=O)c3c(O)c(OC)c(OC)c(OC)c3o2)cc(OC)c1OC	·	–	–	–	–	·
CCOC(=O)C1=C(C)NC(=O)NC1c1ccc(OC(=O)c2ccco2)cc1 (centres undefined)	–	–	–	–	·	–
COc1ccc(C(C)=O)cc1CSCCC(=O)O	–	–	–	28µM	–	–
COc1ccc(N=NC2=C(O)CC(C)(C)CC2=O)cc1	–	–	–	32µM	?	–
CCn1c(N)c(C(=O)NCc2ccco2)sc1=S	?	–	–	22.4µM	?	–
Cc1ccc(C)c(C(=O)CSc2nc(-c3ccccc3)nc3c2CCCC3)c1	·	·	·	·	·	–
O=C(N/N=C/c1cccc([N+](=O)[O-])c1)C1CC(=O)N(c2ccc(Cl)cc2)C1 (centres undefined)	–	–	–	–	–	–
COc1ccc(C(=O)N2C(=S)NC(=O)/C2=C\c2ccc(C)cc2)cc1	?	–	–	28µM	·	·
O=C(O)CC1S/C(=N/N=C/c2ccc(-c3ccc(Cl)cc3[N+](=O)[O-])o2)NC1=O (centres undefined)	–	?	–	8.91µM	?	–
Cc1ccc(CSc2nc3c(cc2C#N)CCC3)cc1	–	–	–	–	–	–
CCc1nc(SCC(=O)Nc2nc3c(s2)CCCC3)c2ccccc2n1	–	–	10µM	–	–	?
COc1ncc2nc(-c3ccccc3)c(=O)n(C)c2n1	·	·	–	·	–	·
C=C1CC[C@H](O)C/C1=C/C=C1\CCC[C@]2(C)C([C@H](C)CC[C@@H](O)C(C)(C)O)CC[C@@H]12 (some centres undefined)	·	·	–	·	·	·
O=[N+]([O-])c1c(C(Cl)Cl)nn(-c2ccccc2)c1N1CCOCC1	·	·	–	·	·	·
O=C(NCCN1CCCC1)c1ccc(Cc2nc3ccccc3[nH]2)cc1	·	–	·	–	·	·
CCOC(=O)C1CCN(c2c(NCCCN(CC)c3ccccc3)c(=O)c2=O)CC1	–	–	–	?	–	–
CCOc1ccc(C(=O)NCC2CCCO2)cc1 (centres undefined)	–	–	–	16µM	–	–
O=C1OC2C[C@H]1[C@@H]1C(=O)N(Cc3ccccc3)CCC1C2I (some centres undefined)	·	–[0.00818 µM]	–	–	–[0.0915 µM]	·
COc1cccc(Cn2c(=O)c(-c3ccccc3)nc3cnc(N4CCNCC4)nc32)c1	·	·	–	·	–	·
Cc1cc(NC(=O)C2CCCN(S(=O)(=O)c3cccc4nonc34)C2)ccc1Br (centres undefined)	·	·	·	·	·	–
COc1ccc2c(C)cc(SCc3c(C)noc3C)nc2c1	-111	–	–	?	–	–
SMILES	PNC assembly inh	12-hLO inh	IMPase Li cell	HPGD block	ALOX15B inhib	IMPase cell inh
Cc1ccc(C)c(OCCCC(=O)Nc2ccccc2C(N)=O)c1	·	·	–	·	·	·
Brc1cc2[nH]cnc2c2ccccc12	–	–	–	22µM	–	?
CCOC(=O)c1cnc(SCc2ccccc2)nc1N	?	–	–	–	–	–
COc1cccc(NC(=S)NCc2cccs2)c1	–	–	–	18µM	·	·
NS(=O)(=O)c1ccc(NC(=O)C2COc3ccccc3O2)cc1 (centres undefined)	–	–	–	–	–	–
COc1cc(-c2cccs2)cc(=O)c2c(C)oc(C)c12	-96	?	–	–	–	–
CCCCn1c(-c2csc(C(C)C)c2)n[nH]c1=S	-109	?	–	?	·	·

Screens deposited in PubChem by National Center for Advancing Translational Sciences (NCATS).
